# Screening data: PubChem, several laboratories
# tim10-1 inh – growth inhibitors of tim10-1 mutant yeast, primary screen, luminescence, uHTS | S. cerevisiae tim10-1 ts strain growth, BacTiter-Glo, 24 h | inhibition, % at 20 µM | actives 2.2% (n = 330,000);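 active = inhibition of at least 40%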;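 also: mutant grown at 25 °C; 0% = DMSO wells with yeast and 100% = wells holding no yeast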
# NALP3 yeast inh – NALP3 inflammasome inhibitors in reconstituted yeast, primary screen, luminescence, uHTS. Yeast reconstituted NLRP3/ASC/caspase-1, beta-gal luminescence, 24 h. inhibition, % at 10 µM. actives 0.39% (n = 330,000). AID 2825, 2010;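 active = inhibition of 50% or more; inactive = inhibition below 50%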;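 also: plate controls were induced DMSO wells for no effect and uninduced yeast grown without galactose for full effect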
# tim23-1 inh – growth inhibitors of tim23-1 mutant yeast, primary screen, luminescence, uHTS; S. cerevisiae tim23-1 growth, BacTiter-Glo luminescence, 24 h; actives 1.3% (n = 330,000); AID 463212, 2010; inhibition, % at 20 µM;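 active = growth inhibition of the mutant yeast at or above 50%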;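 also: temperature-sensitive mutant grown at 25 °C; plate controls were DMSO-treated mutant yeast for no effect and medium wells lacking yeast for full effect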
# SKKanGAS inh – S. pyogenes SKKanGAS growth inhibitors in kanamycin, primary screen, streptokinase expression inhibitor project, SKKanGAS strain, BacTiter-Glo luminescence; inhibition, % at 7.5 µM; actives 1.3% (n = 300,000); 6 h;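 active = mean replicate score, as percent of positive control median, at least 50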;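 also: strain carries kanamycin resistance gene driven by streptokinase promoter and grows in 40 µg/ml kanamycin; loss of luminescence reflects streptokinase promoter inhibition or plain growth inhibition; 0% = median of DMSO wells and 100% = positive control at its reference dose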
# NALP1 yeast inh – NALP1 inflammasome inhibitors in reconstituted yeast, colorimetric, S. cerevisiae, triplicate retest. S. cerevisiae NALP1/ASC/caspase-1 growth, X-gal OD620, 72 h. inhibition, % at 10 µM. actives 0.61% (n = 280,000); in the data active = inhibition mostly above about 24%, no sharp cut-off; inactive = mostly below about 32%
# TIM10 inh – growth inhibitors of isogenic TIM10 control yeast, primary screen, counter-screen for tim10-1 yeast inhibitor project, luminescence, uHTS. inhibition, % at 10 µM. actives 1.4% (n = 330,000). AID 463195, 2010. S. cerevisiae TIM10 strain growth, BacTiter-Glo luminescence, 24 h;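 active = inhibition of 40% or more at the single tested concentration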;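 also: wild-type TIM10 isogenic control strain grown at permissive 25 °C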
# TIM10 conf – growth inhibitors of wild-type TIM10 yeast, confirmation, counter-screen for tim10-1 synthetic lethality project, single concentration, luminescence, S. cerevisiae | inhibition, % at 10 µM | S. cerevisiae tim10 strain growth, BacTiter-Glo luminescence, 24 h | shares compounds with TIM10 inh | actives 63% (n = 4,600) | AID 463215, 2010;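 active = inhibition of yeast growth at or above a set limit in either of two replicates at 10 µM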;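 also: this counterscreen used the strain with wild-type TIM10; 0% = yeast with DMSO and 100% = medium wells lacking yeast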
# tim23-1 confirm – tim23-1 mutant yeast growth inhibitors, confirmation, luminescence, single concentration; inhibition, % at 20 µM; shares compounds with tim23-1 inh; actives 83% (n = 4,400); S. cerevisiae tim23-1 growth, BacTiter-Glo luminescence, 24 h;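 active = inhibition above about 39% in either of two replicate wells at 20 µM, limit read from the data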;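 also: temperature-sensitive tim23-1 mutant grown at 25 °C; 0% = DMSO wells with yeast and 100% = medium wells without yeast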
# * = called active by the depositor; · = not tested or not shown. Shown are actives, neighbours in structure and some others; about 4.9% of the full set was active somewhere.
SMILES,tim10-1 inh,NALP3 yeast inh,tim23-1 inh,SKKanGAS inh,NALP1 yeast inh,TIM10 inh,TIM10 conf,tim23-1 confirm
CCN(CC)CCN1C(=O)/C(=C\c2ccc(Cl)c([N+](=O)[O-])c2)SC1=Nc1ccc(OC)cc1,-0.2,38.7,66.1*,13.0,43.6*,41.2*,35.2*,56.9*
O=C(COC(=O)c1ccc(Cl)nc1)Nc1nnc(-c2ccccc2)o1,7.3,-3.2,-9.0,-1.1,·,-5.2,·,·
COc1ccc(C(=O)Nc2ccccc2)cc1NC(=O)c1cccs1,17.6,20.7,50.9*,0.0,-0.8,53.9*,45.0*,74.2*
CN(C)CCCNC(=O)C(=O)NCC(c1cccs1)S(=O)(=O)c1ccc(F)cc1 (configuration not stated),3.3,14.6,3.0,1.5,·,1.4,·,·
O=C(NCc1ccccn1)c1ccc2nc(C3CCCCC3)oc2c1,14.0,8.6,13.9,-1.2,7.3,4.3,·,·
CCOc1ccc(NC(=O)COC(=O)CC2CC3CCC2C3)cc1 (configuration not stated),4.4,18.5,58.6*,·,·,44.2*,39.8*,53.9*
COc1ccc(Nc2nc(N)nc(CSC(=S)N3CCCCC3C)n2)cc1 (configuration not stated),29.3,12.5,53.1*,4.8,·,40.0,24.3,44.9*
O=C(Nc1ccc(OC(F)(F)F)cc1)N1CCN(c2ccnc3cc(Cl)ccc23)CC1,35.5,8.2,74.4*,65.1*,·,46.0*,27.8,67.2*
CCOc1ccc(OCc2ccc(C(=O)Nc3cccnc3)cc2)cc1,-23.3,1.8,2.9,·,·,16.8,·,·
COc1cc(NC(=O)c2cccc([N+](=O)[O-])c2)ccc1NC(=O)c1ccco1,2.0,19.6,-6.7,-3.6,12.4,-5.5,·,·
Cc1cc(Cl)ccc1N=C1N=C(N)c2ccccc21,10.8,-12.0,12.8,-1.1,14.0,13.5,·,·
O=c1c(-c2ccc3c(c2)OCCO3)coc2cc(O)cc(O)c12,35.2,19.9,56.2*,4.0,-1.2,41.0*,36.2*,49.1*
Cc1ccc(O)c(N=NC2=C(O)CC(C)(C)CC2=O)c1,9.5,32.6,61.4*,0.9,15.7,42.8*,27.0,52.2*
Cc1cccc(NC(=O)C2C(c3ccccc3)C2(Cl)Cl)c1 (configuration not stated),11.3,37.6,52.1*,12.0,8.6,45.7*,32.5*,51.1*
Cn1c(/C(C#N)=C/c2ccncc2)nc2ccccc21,35.0,-14.0,67.7*,·,5.5,45.9*,19.2,63.1*
CCc1ccccc1NC(=O)CSc1ccsc1[N+](=O)[O-],4.4,10.9,9.1,-12.9,2.2,7.2,·,·
O=C1CC(/C=C/c2ccccc2)=Nc2ccccc2N1,16.8,36.2,12.8,-2.1,3.1,20.3,·,·
NNC(=O)c1n[nH]c2c1CC(C1CCCCC1)CC2 (configuration not stated),34.1,5.5,47.7,·,·,15.6,·,·
O=S1(=O)N=C(N2CCCC2)c2ccccc21,5.8,11.8,-7.3,-3.6,20.7,0.1,·,·
CN1/C(=C\C(=O)CSc2cccc[n+]2[O-])C(C)(C)c2ccccc21,32.1,2.2,65.2*,0.8,-2.5,41.3*,-5.8,78.1*
CC1(C)CN(C(=S)Nc2ccc(F)cc2F)C1=O,24.3,8.4,5.2,-1.9,10.2,3.5,·,·
COc1ccc(C2/C=C\CN(S(=O)(=O)c3ccc(C)cc3)CC(=O)N2Cc2cccc(F)c2)cc1 (configuration not stated),19.8,·,44.9,·,·,-5.0,·,·
O=C1/C(=C/c2cccs2)Cc2ccccc21,19.8,-0.5,50.6*,-5.9,39.1,48.3*,-47.8,70.0*
CCOc1ccc(CCNC(=O)COC(=O)COc2ccc(Br)cc2)cc1OCC,12.3,3.5,11.5,2.2,3.6,9.1,·,·
O=C(NC(=S)NCc1ccccc1Cl)c1cccs1,15.9,15.5,67.3*,·,·,46.1*,51.2*,52.0*
SMILES,tim10-1 inh,NALP3 yeast inh,tim23-1 inh,SKKanGAS inh,NALP1 yeast inh,TIM10 inh,TIM10 conf,tim23-1 confirm
O=C(CCN=C1NS(=O)(=O)c2ccccc21)Nc1ccc(F)cc1Cl,2.3,5.2,9.4,·,·,1.6,·,·
CCN(CC)C(=O)c1sc2nc(-c3cccs3)cc(-c3cccs3)c2c1N,34.7,21.2,52.9*,28.9,-8.6,42.7*,34.8*,43.2*
O=C1CC2(CCN(C(=O)c3cccc(F)c3)CC2)Oc2ccccc21,9.1,10.2,3.1,-1.4,·,0.7,·,·
N#C/C(=C\c1ccccc1)C(=O)N1CCN(c2ccccc2F)CC1,26.1,10.3,66.4*,9.7,26.6,47.2*,44.5*,48.5*
NC(=O)c1oc2ccccc2c1NC(=O)c1ccc([N+](=O)[O-])o1,29.1,5.0,66.2*,73.0*,-3.3,56.7*,65.7*,59.5*
S=C(NNc1ccnc2cc(Cl)ccc12)Nc1ccccc1Cl,39.8,16.9,55.8*,11.7,20.8,40.1*,-21.6,34.5
COc1ccc(CNc2ccccc2)cc1Br,15.6,19.2,16.4,0.9,-80.3,-3.5,·,·
NC(=O)c1ccc[n+](Cc2ccc(-c3ccccc3)cc2)c1,-17.3,0.1,-0.9,4.2,0.0,-2.5,·,·
O=C(N/N=C/C(Br)=C\c1ccccc1)c1cccs1,-15.5,40.8,70.9*,39.3,30.0,44.0*,39.8*,69.3*
COc1ccc(C2CC(=O)c3c(O)cc(O)cc3O2)c(CC=C(C)C)c1OC (configuration not stated),37.6,22.3,37.3,30.5,·,2.8,·,·
Cc1cccc(NC(=O)COc2ccc(Br)cc2/C=N/O)c1,14.1,39.2,50.4*,-12.1,23.1,55.8*,60.9*,77.8*
COCC(=O)Nc1cc(C(=O)Nc2ccccc2)ccc1Cl,31.2,21.4,53.6*,-7.1,-9.9,41.8*,47.4*,71.0*
Cc1ccc(NC(=O)c2cccc(S(=O)(=O)N(C)C3CCCCC3)c2)nc1,22.1,2.2,24.6,-8.2,·,-25.2,·,·
Cc1ccc(S(=O)(=O)Cc2ccc(C(=O)NC3CCCCCC3)o2)cc1,19.6,25.4,16.4,-2.9,14.5,6.5,·,·
O=C(NC(=S)NC1CCCCCC1)c1cncc(Br)c1,34.3,22.4,50.7*,3.0,10.4,44.1*,-1.0,42.2*
COc1ccc(CN2CCN(Cc3c[nH]c4ccccc34)CC2CCO)cc1C (configuration not stated),24.8,11.2,19.7,-1.2,1.2,19.8,·,·
